38 molecules from the supplement of paper PMC10498489 can be followed below.

Molecules are shown by their SMILES. The whole screen tested about 2,300 compounds, of which about 330 (14%) showed activity. The list is a sample of the results. Values without a mark were called inactive.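 Rule for the calls: active = median modified Z-score above 1.96; inactive = 1.96 or below.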

In this assay the test system is HepG2 Srxn1-GFP reporter cells (+30 nM CDDO-Me). The assay can be described thus: Srxn1-GFP intensity median modified Z-score relative to plate median; higher = stronger NRF2 / oxidative stress reporter activation, active = hit call of the paper. Conditions: 10 µM; exposure time: 24h. The procedure, abridged:
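Per-cell cytoplasmic GFP was measured on confocal images of formaldehyde-fixed, Hoechst-stained HepG2 Srxn1-GFP BAC reporter cells, excluding images with fewer than 100 cells. Before this, the cells (20,000 per well, 96-well plates) were co-exposed for 24 h to compound at 10 μM and an NRF2 activator at 30 nM with ≤0.1% DMSO, in three replicate plates. Each value is the median over replicates of the per-plate modified Z-score of GFP intensity. That score was scaled with 1.4826 × median absolute deviation.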
For the molecule `C[N+]1(C)C2CCC1CC(OC(=O)C(CO)c1ccccc1)C2` (stereo not drawn) [euspeclibcmpd790], the “Srxn1-GFP intensity median modified Z-score” value was -0.464.
Next, `CN1CCCCC1c1ccc(-c2cccnc2)nc1` (stereo not drawn) [euspeclibcmpd1697]: -0.301.
Consider `C[N+]12CCC(CC1)C(OC(=O)C(O)(c1ccccc1)c1ccccc1)C2` (stereo not drawn) [euspeclibcmpd67], for which the “Srxn1-GFP intensity median modified Z-score” value was 0.0285.
In the case of `O=P1(N(CCCl)CCCl)NCCCO1` (stereo not drawn) [euspeclibcmpd2335], the “Srxn1-GFP intensity median modified Z-score” value is -0.33.
With `N=c1nc[nH][nH]1` [euspeclibcmpd1771], the “Srxn1-GFP intensity median modified Z-score” value is -0.334.
Next, `COc1ccc(C(=O)N2CCCC2=O)cc1` [euspeclibcmpd835]: 1.03; `NC(Cc1ccc(N(CCCl)CCCl)cc1)C(=O)O` (stereo not drawn) [euspeclibcmpd181]: 0.947.
Regarding `COc1cc2c(cc1OC)C1C(=O)c3ccc4oc(C(C)C)cc4c3O[C@@H]1CO2` (stereo partly drawn) [euspeclibcmpd1384], the “Srxn1-GFP intensity median modified Z-score” value was 0.895.
`COc1cc2c(cc1OC)-c1c(oc3c4c(ccc3c1=O)OC(C(C)C)C4)CO2` (stereo not drawn) [euspeclibcmpd1802]: the “Srxn1-GFP intensity median modified Z-score” value is -0.169.
For the molecule `C=C(C)C1Cc2c(ccc3c(=O)c4c(oc23)COc2cc(OC)c(OC)cc2-4)O1` (stereo not drawn) [euspeclibcmpd1633], the “Srxn1-GFP intensity median modified Z-score” value was 0.389.
Next, `C=C(C)[C@H]1Cc2c(ccc3c2O[C@@H]2COc4cc(OC)c(OC)cc4C2C3=O)O1` (stereo partly drawn) [euspeclibcmpd1688]: 63.1 (active); `COc1cc2c(cc1OC)C1C(=O)c3ccc4c(c3O[C@@H]1CO2)CC(C(C)C)O4` (stereo partly drawn) [euspeclibcmpd1349]: 54.1 (active); `CCC1(c2ccc(N)cc2)CCC(=O)NC1=O` (stereo not drawn) [euspeclibcmpd20]: -0.169.
Take `C[C@]12CCC(=O)C=C1CCc1ccc(O)cc12` [euspeclibcmpd2145]: the “Srxn1-GFP intensity median modified Z-score” value is -0.0198.
For `NC(=O)c1cc([N+](=O)[O-])cc([N+](=O)[O-])c1` [euspeclibcmpd211], the “Srxn1-GFP intensity median modified Z-score” value is 1.85.
In the case of `CC(=O)O[C@H]1CC[C@@]2(C)C(=CCC3C2CC[C@]2(C)C(=O)CCC32)C1` (stereo partly drawn) [euspeclibcmpd1015], the “Srxn1-GFP intensity median modified Z-score” value was -0.448.
In the case of `CC1[C@H](C)OC(=O)CC(O)CC(O)CC(O)CCC(O)C(O)C[C@]2(O)CC(O)C(C(=O)O)C(CC(OC3O[C@H](C)[C@@H](O)[C@H](N)[C@@H]3O)/C=C/C=C/C=C/C=C/CC/C=C/C=C/[C@H](C)[C@H]1O)O2` (stereo partly drawn) [euspeclibcmpd218], the “Srxn1-GFP intensity median modified Z-score” value was 0.964.
Turning to `c1ccc2c(c1)OCC(C1=NCCN1)O2` (stereo not drawn) [euspeclibcmpd1238], the “Srxn1-GFP intensity median modified Z-score” value is 0.16.
`COc1cccc([C@]2(O)CCCC[C@H]2CN(C)C)c1` [euspeclibcmpd765]: the “Srxn1-GFP intensity median modified Z-score” value is -0.221.
For the molecule `NC(=O)C[S+]([O-])C(c1ccccc1)c1ccccc1` (stereo not drawn) [euspeclibcmpd2299], the “Srxn1-GFP intensity median modified Z-score” value was 0.327.
`O=C1C=C2C=CC3C[C@@]2(O1)[C@H]1CCCCN31` [euspeclibcmpd1211]: the “Srxn1-GFP intensity median modified Z-score” value was 9.38 (active).
In the case of `CC1NCCc2cc(O)c(O)cc21` (stereo not drawn) [euspeclibcmpd2171], the “Srxn1-GFP intensity median modified Z-score” value was -0.549.
Consider `CC[C@H]1C2CC3[C@@H]4N(C)c5ccccc5[C@]45C[C@@H](C2C5O)N3[C@@H]1O` (stereo partly drawn) [euspeclibcmpd1044], for which the “Srxn1-GFP intensity median modified Z-score” value is -0.296.
Regarding `Cc1[nH]c2ccccc2c1CN(C)C` [euspeclibcmpd2173], the “Srxn1-GFP intensity median modified Z-score” value was -0.24.
Next, `CN1C2C[C@H](OC(=O)C(CO)c3ccccc3)C[C@H]1[C@H]1OC21` (stereo partly drawn) [euspeclibcmpd266]: -0.44; `Cc1cccc(C)c1N=C1NCCCS1` [euspeclibcmpd416]: -0.674.
With `C=C/C=C\CC1=C(C)C(OC(=O)C2[C@@H](C=C(C)C)C2(C)C)CC1=O` (stereo partly drawn) [euspeclibcmpd1257], the “Srxn1-GFP intensity median modified Z-score” value is 2.3 (active).
In the case of `CC(C)=CC1C(C(=O)OCc2cccc(Oc3ccccc3)c2)C1(C)C` (stereo not drawn) [euspeclibcmpd1161] it was -0.28; in that of `CCOC(=O)C1C(C=C(C)C)C1(C)C` (stereo not drawn) [euspeclibcmpd1522], 0.0825; in that of `O=C(O)CCCc1ccc(N(CCCl)CCCl)cc1` [euspeclibcmpd51], -0.412.
Regarding `C=C[C@H]1C[N@@]2CC[C@H]1C[C@H]2[C@H](O)c1ccnc2ccccc12` [euspeclibcmpd2388], the “Srxn1-GFP intensity median modified Z-score” value is -0.0385.
Consider `O=[N+]([O-])O[C@H]1CO[C@H]2[C@@H]1OC[C@H]2O[N+](=O)[O-]` [euspeclibcmpd166], for which the “Srxn1-GFP intensity median modified Z-score” value is -0.506.
With `O=[N+]([O-])O[C@@H]1CO[C@H]2[C@@H]1OC[C@@H]2O` [euspeclibcmpd605], the “Srxn1-GFP intensity median modified Z-score” value was 3.27 (active).
Next, `Cc1cc(OC(=O)N2CCCCC2)c(C(C)C)cc1[N+](C)(C)C` [euspeclibcmpd1842]: 0.636; `COc1ccc(O)c(C(C)(C)C)c1` [euspeclibcmpd2212]: 0.639; `O=C1c2ccccc2-c2cccc3cccc1c23` [euspeclibcmpd1379]: 0.148.
In the case of `C=C(C)c1cc2cc(C(C)=O)c(O)cc2o1` [euspeclibcmpd1716] it was 10.1 (active); in that of `O=C(O)CCCO` [euspeclibcmpd2162], -0.552.
